Laboratory results published in PubChem BioAssay (NCATS).
Where “and” joins values, the source holds several entries; their conditions need not be identical. Equal entries are not always repeated. Inconclusive results are not listed. Calls of active or inactive are those of the source. Unless noted, the call rests on the fitted dose curve; in most records, active means well fitted curve in the direction sought with a large enough effect; inconclusive means small, poorly fitted or top-dose-only effect, or another doubt; inactive means no such curve, though single readings can be large; an effect the other way counts as inactive or inconclusive.

How the values were obtained:
[1] = Cell Viability - NIH 3T3 (AID 541); conditions: NIH 3T3 cell viability, qHTS; activity change, negative = cytotoxicity: at 92.2 µM (top of the series);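 further: cells exposed to compound for 40 hours; plate controls were DMSO alone for no effect and tamoxifen positive control for full effect; nearly all actives have a fitted effect of over 25% in size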
Method in brief: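 Intracellular ATP (CellTiter-Glo luminescence, 20 min at room temperature) measured after 40 hr compound exposure at 37 °C of 1000 NIH 3T3 mouse fibroblasts/well in complete medium; AC50 derived by Hill-equation modelling of qHTS concentration-response curves.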

[2] = Cell Viability - H-4-II-E (AID 543);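 further: cells exposed to compound for 40 hours; on the % scale 0 is the no-effect control and ±100 the full control effect; nearly all actives have a fitted effect of over 35% in size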
Method in brief: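 CellTiter-Glo luminescence (intracellular ATP) measured after 40 h compound exposure at 37 °C in H-4-II-E rat hepatoma cells seeded at 1500/well. Values are AC50s fitted with the standard Hill equation.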

[3] = Cellular Toxicity (caspase-3) Jurkat (AID 655); conditions: Jurkat caspase-3 activation, luminescence; caspase-3 activation: at 92.2 µM (top of the series), DMSO = 0%, tamoxifen = 100%;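 further: cells exposed to compound for 16 h at 37 °C before reading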
Method in brief: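 Jurkat cells (5000/well) in complete medium were treated with compounds for 16 hr at 37 °C, then Caspase-Glo 3/7 luminescence was read after 20 min at room temperature. Data normalized to DMSO (basal) and 100 uM tamoxifen (100%); AC50 from Hill fit.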

[4] = Cellular Toxicity (caspase-3) BJ (AID 658);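 further: cells exposed to compound for 16 hours; 0% = DMSO basal and 100% = 10 µM staurosporine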
Method in brief: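 Plated BJ cells (1000/well) rested 5 hr, received compound for 16 hr at 37 °C, then Caspase-Glo 3/7 reagent for 1 hr at room temperature before luminescence reading.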

[5] = MultiTox-Fluor Cytotoxicity Assay - LYMP1-003 - Dead Cells (AID 961); further: nearly all actives have a fitted effect of over 70% in size
Method in brief: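 Dead-cell protease release, detected as bis-AAF-R110 fluorescence at 485/520 nm, was measured in LYMP1-003 cells after 16 h compound treatment at 37 C. AC50 values came from Hill-modeled qHTS curves normalized to DMSO (0%) and 15 uM tetraoctylammonium bromide (100%).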

[6] = Cell Viability - LYMP1-003 - Assay at 40 hr (AID 964); further: on the % scale 0 is the no-effect control and ±100 the full control effect; nearly all actives have a fitted effect of over 60% in size
Method in brief: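 Viability is taken as cellular ATP, read by CellTiter-Glo luminescence after 40 h of compound exposure at 37 C. Cells: human lymphoblastoid line LYMP1-003 at 2500/well; AC50 values derived by Hill-equation fitting of concentration-response data.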

[7] = Cell Viability - LYMP2-021 (AID 974); further: on the % scale 0 is the no-effect control and ±100 the full control effect; nearly all actives have a fitted effect of over 55% in size
Method in brief: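 AC50 values come from Hill-equation fits to CellTiter-Glo luminescence (ATP content), read after 24 hour compound exposure at 37 C of 2500 LYMP2-021 lymphoblastoid cells/well; tetraoctylammonium bromide as positive control.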

[8] = Cell Viability - LYMP2-023 (AID 975);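 further: cellular ATP measured by luciferase luminescence as viability proxy; plate controls were DMSO only for no effect and 92 µM tetraoctylammonium bromide control for full effect; nearly all actives have a fitted effect of over 55% in size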
Method in brief: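 Intracellular ATP, read by CellTiter-Glo luminescence, reports viability after 24 hr compound exposure at 37 C. 2500 lymphoblastoid cells/well (LYMP2-023) seeded 5 hr beforehand; Hill fits give AC50; positive control tetraoctylammonium bromide.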

[9] = Cell Viability - LYMP2-006 (AID 978); further: on the % scale 0 is the no-effect control and ±100 the full control effect; nearly all actives have a fitted effect of over 60% in size
Method in brief: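 Human lymphoblastoid cells, 2500 per well, were preincubated 5 hr at 37 C, then exposed to compounds for 24 hr at 37 C in complete medium. Viability was read as intracellular ATP by CellTiter-Glo luminescence; AC50 from Hill-equation fits of qHTS concentration-response data.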

[10] = Cell Viability - LYMP2-018 (AID 985);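 further: plate controls were DMSO only for no effect and tetraoctylammonium bromide at 92 µM for full effect; nearly all actives have a fitted effect of over 50% in size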
Method in brief: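 Viability read as CellTiter-Glo luminescence (cellular ATP) after 24 hr compound exposure at 37 C of 2500 LYMP2-018 lymphoblastoid cells/well, pre-plated 5 hr. Hill-equation modelling gave AC50.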

[11] = Cell Viability - LYMP2-020 (AID 986);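 further: plate controls were DMSO only for no effect and tetraoctylammonium bromide at 92 µM for full effect; nearly all actives have a fitted effect of over 55% in size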
Method in brief: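 Cytotoxicity in qHTS format: luminescent ATP readout from CellTiter-Glo after 24 h compound exposure at 37 C in complete medium. LYMP2-020 lymphoblastoid cells were seeded at 2500/well; concentration-response data fitted to the Hill equation for AC50.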

[12] = Cell Viability - LYMP2-022 (AID 987);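 further: 0% = DMSO alone and full effect = tetraoctylammonium bromide at 92 µM; nearly all actives have a fitted effect of over 55% in size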
Method in brief: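 Cytotoxicity read as decreased cellular ATP (CellTiter-Glo luminescence, 30 min room temperature) after 24 hours compound exposure of 2500 lymphoblastoid LYMP2-022 cells/well at 37 C. Concentration-response data fitted with standard Hill equation for AC50.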

[13] = target: Thyroid hormone receptor beta (Homo sapiens) (UniProt P10828); assay: qHTS assay for small molecule agonists of thyroid hormone receptor beta signaling (AID 588545; calls by dose curve;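 further: 0% = DMSO only and 100% = 10 nM T3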)
Method in brief: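 Stimulation of a TR-driven beta-lactamase reporter was quantified in GripTite HEK 293 cells. Compound series ran for 18 hrs; curves were normalized to T3 and DMSO controls and fitted to yield EC50.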

[14] = target: Voltage-gated inwardly rectifying potassium channel KCNH2 (Homo sapiens) (UniProt Q12809); assay: qHTS Assay for Small Molecule Inhibitors of the Human hERG Channel Activity (AID 588834);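 further: top concentration of the series differs between compounds; on the % scale 0 is the no-effect control and ±100 the full control effect; lower thallium flux fluorescence means stronger hERG block; nearly all actives have a fitted effect of over 50% in size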
Method in brief: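 In hERG-transduced U2OS cells, dye-loaded for 1 hr at room temperature in dark, test compounds incubated 10 min at 37 °C before thallium stimulation. AC50 values derived by Hill modelling of concentration-response.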

[15] = qHTS assay for small molecule activators of the nuclear factor-kappa B (NF-kB) signaling pathway (AID 651749; active means well fitted activation curve with a large enough effect in the signal ratio; the % refers to the signal ratio; further: % of control where 0% means no effect); conditions: NF-kB-bla ME-180 cells, beta-lactamase FRET ratio, 16 h; active compounds read high
Method in brief: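 Human ME-180 cervical cells with an NF-kB-bla construct; compounds added via 23 nL pin transfer, DMSO as vehicle; incubation 16 hr. Reporter activity measured by FRET disruption.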

[16] = target: Nuclear receptor ROR-gamma (Homo sapiens) (UniProt P51449); assay: qHTS assay for small molecule antagonists of the retinoid-related orphan receptor gamma (ROR-gamma) signaling pathway (AID 651802);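 further: CHO cells with doxycycline-induced ROR-gamma expression; luciferase reporter luminescence driven by ROR response element; on the % scale 0 is the no-effect control and ±100 the full control effect; nearly all actives have a fitted effect of over 60% in size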
Method in brief: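 Luminescence (One-Glo, 30 min RT) measured 16 h after compound addition and doxycycline induction at 37C. Reporter: RORE-luciferase under TET-inducible ROR-gamma in CHO cells.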

[17] = qHTS assay for small molecule agonists of the antioxidant response element (ARE) signaling pathway measured by Nrf2-dependant transcriptional activity (AID 720636; active means well fitted curve in the direction sought with a large enough effect in the repeat runs; an effect the other way counts as inactive or inconclusive;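 further: HepG2 cells with an ARE-driven luciferase reporter; % of control where 0% means no effect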)
Method in brief: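 Attachment 6 hr at 37 C, then compound versus DMSO vehicle for 16 hr in ARE-luc HepG2 cells (1% dialyzed FBS); luminescence recorded 30 min after ONE-Glo addition at room temperature.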

[18] = qHTS assay for small molecule activators of the human pregnane X receptor (PXR) signaling pathway (AID 720659; call rule not given here; further: 0% is about no effect)
[19] = Cell Viability - LYMP2-010 (AID 981)
Method in brief: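 CellTiter-Glo ATP luminescence measured cytotoxicity after 24 h compound exposure at 37 C. LYMP2-010 cells were seeded at 2500/well, with tetraoctylammonium bromide as control; concentration-response curves gave AC50 values by the Hill equation.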

[20] = target: Thyroid hormone receptor beta (Homo sapiens) (UniProt P10828); assay: qHTS assay for small molecule antagonists of thyroid hormone receptor beta signaling (AID 588547; active means well fitted inhibition curve with a large enough effect in the signal ratio, with a control signal flat, not every such curve was filed as active; the % refers to the signal ratio;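 further: cells stimulated with 0.4 nM T3 agonist during compound exposure; on the % scale 0 is the no-effect control and ±100 the full control effect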); conditions: TR-UAS-bla HEK293, beta-lactamase ratio, antagonist mode, 18 h
Method in brief: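 TR-UAS-bla GripTite HEK293 cells in 2% charcoal/dextran FBS medium were preincubated 4 h at 37 C, given compound (0.59 nM to 92 uM) plus 0.4 nM T3 (final) for 18 h, then CCF4 for 2 h at RT; Hill fit gave IC50.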

Chain of Nuclear receptor ROR-gamma (Homo sapiens) (P51449 whole entry, looked up): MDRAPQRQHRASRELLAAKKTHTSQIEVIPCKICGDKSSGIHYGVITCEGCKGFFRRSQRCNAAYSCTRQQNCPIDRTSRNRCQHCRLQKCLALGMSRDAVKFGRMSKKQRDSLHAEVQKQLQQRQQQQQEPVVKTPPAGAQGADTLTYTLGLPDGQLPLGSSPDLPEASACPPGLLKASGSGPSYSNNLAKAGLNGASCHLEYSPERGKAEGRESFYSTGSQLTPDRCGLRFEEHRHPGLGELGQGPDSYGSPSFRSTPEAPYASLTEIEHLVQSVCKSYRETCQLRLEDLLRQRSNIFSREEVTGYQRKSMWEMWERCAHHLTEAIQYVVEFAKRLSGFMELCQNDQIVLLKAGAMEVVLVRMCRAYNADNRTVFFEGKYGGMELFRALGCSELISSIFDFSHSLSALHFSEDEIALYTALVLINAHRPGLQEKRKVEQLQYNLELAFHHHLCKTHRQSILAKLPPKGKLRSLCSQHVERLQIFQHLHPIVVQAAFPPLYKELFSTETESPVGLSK
Chain of Voltage-gated inwardly rectifying potassium channel KCNH2 (Homo sapiens) (Q12809 whole entry, looked up): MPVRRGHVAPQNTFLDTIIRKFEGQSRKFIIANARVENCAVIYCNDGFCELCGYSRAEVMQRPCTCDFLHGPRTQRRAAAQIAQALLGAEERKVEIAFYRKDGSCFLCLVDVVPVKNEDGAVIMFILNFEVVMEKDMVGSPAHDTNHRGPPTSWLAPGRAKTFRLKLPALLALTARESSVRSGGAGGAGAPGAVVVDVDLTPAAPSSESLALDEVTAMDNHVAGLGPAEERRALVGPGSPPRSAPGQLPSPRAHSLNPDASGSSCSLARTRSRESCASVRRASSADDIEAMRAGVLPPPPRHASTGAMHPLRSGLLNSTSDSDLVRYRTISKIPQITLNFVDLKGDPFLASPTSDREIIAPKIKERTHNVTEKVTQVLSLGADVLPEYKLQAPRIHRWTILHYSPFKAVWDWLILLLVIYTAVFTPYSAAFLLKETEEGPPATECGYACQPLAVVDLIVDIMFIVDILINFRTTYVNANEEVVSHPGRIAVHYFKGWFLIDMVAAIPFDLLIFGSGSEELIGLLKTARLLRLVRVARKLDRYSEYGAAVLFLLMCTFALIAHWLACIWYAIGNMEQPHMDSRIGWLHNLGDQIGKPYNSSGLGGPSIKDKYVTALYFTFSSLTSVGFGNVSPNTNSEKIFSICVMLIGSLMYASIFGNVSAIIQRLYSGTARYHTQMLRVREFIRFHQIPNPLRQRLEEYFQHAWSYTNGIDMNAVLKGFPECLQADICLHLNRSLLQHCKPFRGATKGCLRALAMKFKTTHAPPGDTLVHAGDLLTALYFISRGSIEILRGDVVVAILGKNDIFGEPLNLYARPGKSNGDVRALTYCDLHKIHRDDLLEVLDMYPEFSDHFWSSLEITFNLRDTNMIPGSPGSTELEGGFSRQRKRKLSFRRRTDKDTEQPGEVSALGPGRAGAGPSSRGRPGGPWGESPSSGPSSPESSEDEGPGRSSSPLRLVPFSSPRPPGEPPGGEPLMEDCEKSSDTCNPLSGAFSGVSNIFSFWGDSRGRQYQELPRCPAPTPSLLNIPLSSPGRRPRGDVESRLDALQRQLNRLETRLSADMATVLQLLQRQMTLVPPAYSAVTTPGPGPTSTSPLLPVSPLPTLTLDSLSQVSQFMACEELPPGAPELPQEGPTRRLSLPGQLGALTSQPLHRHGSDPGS
Chain of Thyroid hormone receptor beta (Homo sapiens) (P10828 whole entry, looked up): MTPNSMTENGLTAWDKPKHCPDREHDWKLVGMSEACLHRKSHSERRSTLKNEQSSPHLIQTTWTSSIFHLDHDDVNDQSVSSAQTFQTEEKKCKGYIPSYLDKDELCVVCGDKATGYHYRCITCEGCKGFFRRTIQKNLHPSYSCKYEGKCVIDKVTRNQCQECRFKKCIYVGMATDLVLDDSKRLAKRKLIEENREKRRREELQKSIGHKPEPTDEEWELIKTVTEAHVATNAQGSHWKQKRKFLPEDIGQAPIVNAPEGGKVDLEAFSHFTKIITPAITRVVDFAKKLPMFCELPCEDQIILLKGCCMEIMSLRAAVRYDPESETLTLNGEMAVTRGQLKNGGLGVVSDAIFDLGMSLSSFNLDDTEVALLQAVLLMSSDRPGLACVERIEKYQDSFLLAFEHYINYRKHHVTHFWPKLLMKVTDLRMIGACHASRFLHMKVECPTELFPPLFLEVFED

CCN(CC)CCO
inactive: Potency [1] | Potency [2] | caspase-3 activation [3] 2.76% | outcome [4] | Potency [5] | Potency [6] | Potency [7] | Potency [8] | Potency [9] | Potency [10] | Potency [11] | Potency [12] | Potency [13] | Potency [14] | activation [15] -0.22% | Potency [16] | Potency [17] | outcome [18]

CNC(=O)O/N=C/C(C)(C)S(C)=O (centres undefined)
inactive: caspase-3 activation [3] 0.627% | outcome [4] | Potency [5] | Potency [6] | Potency [7] | Potency [9] | Potency [19] | Potency [10] | Potency [11] | Potency [12] | activity change % (negative = inhibition) [20] 6.05% and 1.68% | Potency [14] | activation [15] -0.721% and -0.0233% | Potency [16] | Potency [17] | outcome [18]

CCCN(CCC)c1c([N+](=O)[O-])cc(C(F)(F)F)cc1[N+](=O)[O-]
inactive: Potency [2] | caspase-3 activation [3] 2.21% | outcome [4] | Potency [5] | Potency [7] | Potency [8] | Potency [9] | Potency [19] | Potency [10] | Potency [11] | Potency [12] | Potency [13] | activity change % (negative = inhibition) [20] 9.18% and -4.26% | activation [15] -3.66% and -3.44% | Potency [16] | Potency [17]

O=P(OCCCl)(OCCCl)OCCCl
inactive: Potency [1] | Potency [2] | outcome [4] | Potency [7] | Potency [8] | Potency [9] | Potency [19] | Potency [10] | Potency [11] | Potency [12] | Potency [13] | activity change % (negative = inhibition) [20] 2.42% | Potency [14] | Potency [16] | Potency [17] | outcome [18]

C=CCc1cc(OC)c2c(c1)OCO2
inactive: Potency [1] | Potency [2] | caspase-3 activation [3] -0.188% | outcome [4] | Potency [5] | Potency [6] | Potency [7] | Potency [8] | Potency [19] | Potency [10] | Potency [12] | Potency [13] | activity change % (negative = inhibition) [20] 4.98% | Potency [14] | activation [15] -0.352% | Potency [16] | Potency [17] | outcome [18]
